Data taken from article PMC5540273 (PLoS ONE, 2017).

Columns and labels:
Details in all cases: concentration: 1 μM, replicates: in singlicate; n = 1
[1] = test system: CAMK1
[2] = test system: CAMK2A
[3] = test system: CAMK2B
[4] = test system: CAMK2D
[5] = test system: CAMK2G
[6] = test system: CAMK4
[7] = test system: CAMKK1
[8] = test system: CAMKK2
[9] = test system: CASK
[10] = test system: T1, CDC2L1
T1 construct: gene CDK11B

[11] = test system: CDC2L2
[12] = test system: T2, CDC2L5
T2 construct: gene CDK13

[13] = test system: T3, CDK11
T3 construct: gene CDK19

[14] = test system: CDK2
[15] = test system: CDK3
[16] = test system: CDK4-cyclinD1
[17] = test system: CDK4-cyclinD3
[18] = test system: CDK4
[19] = test system: CDK5
[20] = test system: CDK7
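Note: KINOMEscan kinase panel screen.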

SMILES	%Inh [1]	%Inh [2]	%Inh [3]	%Inh [4]	%Inh [5]	%Inh [6]	%Inh [7]	%Inh [8]	%Inh [9]	%Inh [10]	%Inh [11]	%Inh [12]	%Inh [13]	%Inh [14]	%Inh [15]	%Inh [16]	%Inh [17]	%Inh [18]	%Inh [19]	%Inh [20]
CCn1c(-c2nonc2N)nc2c(-c3ccccc3)ncc(OCCCN)c21.O=C(O)C(F)(F)F.O=C(O)C(F)(F)F [GSK260205]	7%	0%	0%	14%	14%	8%	0%	0%	1%	0%	0%	0%	0%	0%	0%	0%	0%	0%	0%	0%
COc1cccc2c(-c3ccncc3)c(-c3ccc(F)cc3)nn12 [GW468513]	0%	0%	0%	0%	13%	0%	6%	5%	0%	0%	4%	0%	8%	4%	6%	27%	0%	0%	0%	0%
O=C1NC(=O)C(c2ccccc2Cl)=C1Nc1cccc(Cl)c1 [SB-342409]	0%	10%	0%	43%	19%	47%	21%	0%	39%	0%	13%	0%	0%	1%	14%	7%	33%	0%	0%	42%
CS(=O)(=O)c1cccc(CNc2nc(Nc3ccc4c(c3)CCC(=O)N4)ncc2C(F)(F)F)c1	0%	0%	0%	0%	0%	0%	20%	9%	0%	0%	0%	0%	0%	30%	12%	0%	0%	6%	22%	80%
COC(=O)Nc1nc2ccc(Oc3ccc(NC(=O)Nc4cc(C(F)(F)F)ccc4F)cc3)cc2[nH]1.Cl [GW654607]	2%	0%	0%	0%	15%	0%	6%	6%	12%	0%	4%	6%	87%	30%	18%	0%	0%	26%	17%	97.4%
COC(=O)Nc1nc2ccc(Oc3ccc(CC(=O)Nc4cc(C(F)(F)F)ccc4F)cc3)cc2[nH]1 [GW680903]	2%	0%	0%	1%	12%	0%	0%	9%	0%	0%	8%	0%	0%	0%	11%	27%	4%	10%	0%	0%
Fc1cc(Cl)ccc1Nc1ccnc2cc(-c3ccc(CN4CCSCC4)o3)ccc12 [GW560106]	21%	0%	0%	5%	17%	0%	25%	21%	0%	0%	0%	0%	1%	0%	0%	35%	0%	53%	0%	0%
CN(C)CCNS(=O)(=O)c1ccc(-c2ccnc3[nH]ccc23)cc1 [GSK977620]	50%	0%	0%	0%	5%	57%	0%	0%	3%	0%	0%	0%	5%	0%	0%	0%	0%	11%	0%	45%
CSc1ccc(NC2=C(c3ccc(Cl)cc3)C(=O)NC2=O)cc1 [SB-317658]	19%	4%	0%	18%	1%	12%	0%	0%	0%	0%	2%	0%	0%	6%	18%	0%	0%	12%	28%	36%
Cc1nn2c(=O)cc(N3CCO[C@H](C)C3)nc2n1Cc1cccc(Cl)c1Cl [GSK2373693]	0%	0%	0%	10%	5%	5%	20%	2%	75%	0%	4%	0%	3%	54%	76%	53%	2%	13%	0%	0%
Cn1cc(-c2ccc3c(c2)CCN3C(=O)Cc2cc(F)cc(F)c2F)c2c(N)ncnc21 [GSK2634140]	15%	0%	0%	0%	11%	0%	27%	1%	3%	0%	19%	0%	86%	8%	45%	0%	0%	26%	0%	0%
